These results are taken from paper PMC7862700, “An all-to-all approach to the identification of sequence-specific readers for epigenetic DNA modifications on cytosine”.

Common to all, as to assay: DAPPL (digital affinity profiling via proximity ligation, sequencing); 10 mM Tris-HCl pH 7.5, 50 mM NaCl, 1 mM DTT, 4% glycerol, room temperature, 30 min; GST-TFs on glutathione beads, 16-mer random dsDNA library, 0.1% formaldehyde crosslink after washing; high values mean tight binding
Holding throughout (conditions): protein: recombinant; tags: N-terminal GST; dsDNA, one strand shown

The target in one assay is T1, ERF (Homo sapiens, UniProt P50548 1-548).
T1 sequence: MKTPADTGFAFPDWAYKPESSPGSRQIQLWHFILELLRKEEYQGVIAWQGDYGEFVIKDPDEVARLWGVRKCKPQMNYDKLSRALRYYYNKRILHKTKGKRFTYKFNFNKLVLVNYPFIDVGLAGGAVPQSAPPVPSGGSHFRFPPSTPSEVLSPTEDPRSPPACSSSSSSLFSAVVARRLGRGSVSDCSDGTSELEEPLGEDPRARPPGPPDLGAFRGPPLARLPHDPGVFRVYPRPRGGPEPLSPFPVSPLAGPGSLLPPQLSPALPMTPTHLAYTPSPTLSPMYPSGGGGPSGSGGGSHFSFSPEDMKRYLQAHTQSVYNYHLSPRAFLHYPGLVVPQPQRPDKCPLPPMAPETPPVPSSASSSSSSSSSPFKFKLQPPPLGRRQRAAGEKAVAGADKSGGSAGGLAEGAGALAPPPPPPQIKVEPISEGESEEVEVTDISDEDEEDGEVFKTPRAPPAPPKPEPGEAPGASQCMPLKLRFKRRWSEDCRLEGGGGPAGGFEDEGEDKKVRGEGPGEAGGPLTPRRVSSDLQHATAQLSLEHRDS
A digest of the protocol:
(§1)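 Binding signal is given per hexamer as its read frequency for a factor divided by its frequency in the tag-only sample. GST-fused human transcription factors were expressed in yeast, captured on glutathione beads, barcoded with DNA and pooled with that sample, then incubated with 200 nmole of a 16-mer random double-stranded DNA library in Tris/NaCl/DTT/glycerol buffer for 30 min at room temperature. The pools were then washed, crosslinked, proximity-ligated, amplified by PCR and sequenced on an Illumina NextSeq500.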

For another assay, the target named is T2, ETV3L (Homo sapiens, UniProt Q6ZN32 1-361).
T2 sequence: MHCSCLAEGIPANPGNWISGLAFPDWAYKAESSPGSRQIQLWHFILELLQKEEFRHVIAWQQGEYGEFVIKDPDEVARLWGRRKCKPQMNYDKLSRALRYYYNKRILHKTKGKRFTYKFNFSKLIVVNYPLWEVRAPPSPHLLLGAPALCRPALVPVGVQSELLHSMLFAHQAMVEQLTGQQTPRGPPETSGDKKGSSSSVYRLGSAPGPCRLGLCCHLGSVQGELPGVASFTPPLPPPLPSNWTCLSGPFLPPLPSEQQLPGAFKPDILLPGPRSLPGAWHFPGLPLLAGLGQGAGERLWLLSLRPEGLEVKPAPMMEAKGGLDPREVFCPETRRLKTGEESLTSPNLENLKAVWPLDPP
An outline of the steps: as §1

The target in another assay is T3, ETS2 (Homo sapiens, UniProt P15036 1-469).
T3 sequence: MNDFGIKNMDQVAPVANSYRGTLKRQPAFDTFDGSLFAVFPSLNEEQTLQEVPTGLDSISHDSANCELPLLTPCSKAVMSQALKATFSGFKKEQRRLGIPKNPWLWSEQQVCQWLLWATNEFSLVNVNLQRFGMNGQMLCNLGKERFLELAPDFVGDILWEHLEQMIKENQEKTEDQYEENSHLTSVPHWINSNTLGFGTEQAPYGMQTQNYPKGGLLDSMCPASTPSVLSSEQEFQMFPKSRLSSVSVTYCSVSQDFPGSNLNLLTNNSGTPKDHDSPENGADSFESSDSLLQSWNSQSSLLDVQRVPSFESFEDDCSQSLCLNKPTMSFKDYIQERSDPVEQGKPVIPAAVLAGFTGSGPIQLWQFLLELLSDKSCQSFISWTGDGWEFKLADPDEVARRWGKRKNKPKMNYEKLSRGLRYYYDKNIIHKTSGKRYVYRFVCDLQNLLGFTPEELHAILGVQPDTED
An outline of the steps: as §1

In a further assay the target is T4, SPDEF (Homo sapiens, UniProt O95238 1-335).
T4 sequence: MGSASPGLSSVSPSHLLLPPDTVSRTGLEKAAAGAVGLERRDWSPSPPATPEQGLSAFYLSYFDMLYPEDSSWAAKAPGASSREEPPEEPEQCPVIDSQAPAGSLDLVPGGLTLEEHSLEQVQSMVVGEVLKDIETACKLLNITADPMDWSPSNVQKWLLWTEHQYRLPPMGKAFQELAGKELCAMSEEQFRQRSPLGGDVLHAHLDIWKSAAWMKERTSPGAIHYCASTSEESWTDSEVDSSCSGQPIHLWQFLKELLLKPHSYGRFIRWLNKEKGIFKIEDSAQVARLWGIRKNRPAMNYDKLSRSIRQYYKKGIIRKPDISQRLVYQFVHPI
An outline of the steps:
as §1

Another assay addresses T5, ETV7 (Homo sapiens, UniProt Q9Y603 1-341).
T5 sequence: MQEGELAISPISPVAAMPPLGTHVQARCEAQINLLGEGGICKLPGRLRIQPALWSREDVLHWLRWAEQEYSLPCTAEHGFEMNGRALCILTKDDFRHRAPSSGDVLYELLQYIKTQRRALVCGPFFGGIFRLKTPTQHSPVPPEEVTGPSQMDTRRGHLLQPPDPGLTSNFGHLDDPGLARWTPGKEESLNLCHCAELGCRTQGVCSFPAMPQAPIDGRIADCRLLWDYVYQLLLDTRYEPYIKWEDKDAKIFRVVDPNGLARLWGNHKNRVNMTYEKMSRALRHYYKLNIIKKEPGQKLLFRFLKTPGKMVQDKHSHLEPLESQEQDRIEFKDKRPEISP
An outline of the steps: as §1

The target of the next assay is T6, ELF5 (Homo sapiens, UniProt Q9UKW6-2 1-255).
T6 sequence: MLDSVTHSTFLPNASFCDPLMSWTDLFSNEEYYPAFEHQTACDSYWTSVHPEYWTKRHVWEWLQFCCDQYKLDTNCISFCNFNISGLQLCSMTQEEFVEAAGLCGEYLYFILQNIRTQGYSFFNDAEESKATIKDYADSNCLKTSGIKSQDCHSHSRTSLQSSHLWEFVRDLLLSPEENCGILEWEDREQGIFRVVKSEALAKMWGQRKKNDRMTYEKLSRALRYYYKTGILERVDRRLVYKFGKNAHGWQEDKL
A digest of the protocol:
as §1

A further assay has as its target T7, ETV3 (Homo sapiens, UniProt P41162-2 1-143).
T7 sequence: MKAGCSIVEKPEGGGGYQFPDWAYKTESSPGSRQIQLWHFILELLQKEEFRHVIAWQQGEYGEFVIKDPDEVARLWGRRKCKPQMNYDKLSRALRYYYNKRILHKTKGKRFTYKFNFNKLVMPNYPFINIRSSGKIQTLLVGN
A digest of the protocol:
as §1

Another assay deals with ETV6 (Homo sapiens, UniProt P41212 1-452). An outline of the steps:
as §1

Sequence of ETV6 (P41212 whole entry): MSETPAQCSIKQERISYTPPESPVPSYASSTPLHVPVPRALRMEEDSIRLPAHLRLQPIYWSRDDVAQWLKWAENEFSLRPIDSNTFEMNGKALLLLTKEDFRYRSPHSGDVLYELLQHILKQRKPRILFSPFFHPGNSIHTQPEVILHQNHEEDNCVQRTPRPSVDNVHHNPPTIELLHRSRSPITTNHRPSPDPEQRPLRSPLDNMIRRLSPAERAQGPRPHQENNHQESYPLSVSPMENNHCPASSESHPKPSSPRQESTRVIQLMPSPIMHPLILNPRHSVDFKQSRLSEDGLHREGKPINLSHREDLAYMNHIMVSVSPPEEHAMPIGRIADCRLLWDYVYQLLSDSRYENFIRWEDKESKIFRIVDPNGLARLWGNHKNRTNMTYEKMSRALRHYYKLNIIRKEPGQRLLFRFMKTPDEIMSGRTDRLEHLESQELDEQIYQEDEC

As to AATCTG, the binding signal with ERF was 1.41 fold enrichment (6-mer frequency, TF over GST control); in the assay with ETV3L, 1.39 fold enrichment (6-mer frequency, TF over GST control); in the assay with ETS2, 1.52 fold enrichment (6-mer frequency, TF over GST control); in the assay with SPDEF, 1.37 fold enrichment (6-mer frequency, TF over GST control); in the assay with ETV7 it was 1.46 fold enrichment (6-mer frequency, TF over GST control); with ELF5 it was 1.37 fold enrichment (6-mer frequency, TF over GST control). The binding signal with ETV3 was 1.43 fold enrichment (6-mer frequency, TF over GST control); in the assay with ETV6, 1.4 fold enrichment (6-mer frequency, TF over GST control).

Turning to TTCGCC, the binding signal was 1.14 fold enrichment (6-mer frequency, TF over GST control) with ERF; 1.27 fold enrichment (6-mer frequency, TF over GST control) with ETV3L; 1.12 fold enrichment (6-mer frequency, TF over GST control) with ETS2; 1.1 fold enrichment (6-mer frequency, TF over GST control) with SPDEF; 1.18 fold enrichment (6-mer frequency, TF over GST control) with ETV7; 1.04 fold enrichment (6-mer frequency, TF over GST control) in the assay with ELF5. For the same sequence, the binding signal with ETV3 was 1.08 fold enrichment (6-mer frequency, TF over GST control); with ETV6, 1.16 fold enrichment (6-mer frequency, TF over GST control).

For ATTGTA, the binding signal with ERF was 1.27 fold enrichment (6-mer frequency, TF over GST control); with ETV3L it was 1.28 fold enrichment (6-mer frequency, TF over GST control); with ETS2 it was 1.17 fold enrichment (6-mer frequency, TF over GST control); with SPDEF, 1.18 fold enrichment (6-mer frequency, TF over GST control); with ETV7 it was 1.28 fold enrichment (6-mer frequency, TF over GST control); with ELF5, 1.21 fold enrichment (6-mer frequency, TF over GST control). Further, the binding signal with ETV3 is 1.26 fold enrichment (6-mer frequency, TF over GST control); with ETV6, 1.27 fold enrichment (6-mer frequency, TF over GST control).

CATACT: the binding signal is 1.3 fold enrichment (6-mer frequency, TF over GST control) in the assay with ERF; 1.33 fold enrichment (6-mer frequency, TF over GST control) with ETV3L; 1.32 fold enrichment (6-mer frequency, TF over GST control) with ETS2; 1.23 fold enrichment (6-mer frequency, TF over GST control) with SPDEF; 1.28 fold enrichment (6-mer frequency, TF over GST control) with ETV7; 1.27 fold enrichment (6-mer frequency, TF over GST control) in the assay with ELF5. In addition, the binding signal with ETV3 was 1.36 fold enrichment (6-mer frequency, TF over GST control); in the assay with ETV6, 1.26 fold enrichment (6-mer frequency, TF over GST control).

As for TTGTGT, the binding signal with ERF is 1.4 fold enrichment (6-mer frequency, TF over GST control); with ETV3L, 1.15 fold enrichment (6-mer frequency, TF over GST control); with ETS2, 1.16 fold enrichment (6-mer frequency, TF over GST control); with SPDEF it was 1.26 fold enrichment (6-mer frequency, TF over GST control); with ETV7, 1.34 fold enrichment (6-mer frequency, TF over GST control); with ELF5 it was 1.16 fold enrichment (6-mer frequency, TF over GST control). Moreover, the binding signal with ETV3 is 1.27 fold enrichment (6-mer frequency, TF over GST control); with ETV6, 1.19 fold enrichment (6-mer frequency, TF over GST control).

Consider CCTTCT, for which the binding signal with ERF is 1.5 fold enrichment (6-mer frequency, TF over GST control); with ETV3L it was 1.62 fold enrichment (6-mer frequency, TF over GST control); with ETS2 it was 1.53 fold enrichment (6-mer frequency, TF over GST control); with SPDEF, 1.84 fold enrichment (6-mer frequency, TF over GST control); in the assay with ETV7 it was 1.45 fold enrichment (6-mer frequency, TF over GST control); with ELF5, 1.86 fold enrichment (6-mer frequency, TF over GST control). The binding signal with ETV3 is 1.44 fold enrichment (6-mer frequency, TF over GST control); in the assay with ETV6, 1.58 fold enrichment (6-mer frequency, TF over GST control).

As to CTCTCG, the binding signal was 1.36 fold enrichment (6-mer frequency, TF over GST control) with ERF; 1.42 fold enrichment (6-mer frequency, TF over GST control) with ETV3L; 1.4 fold enrichment (6-mer frequency, TF over GST control) with ETS2; 1.16 fold enrichment (6-mer frequency, TF over GST control) in the assay with SPDEF; 1.25 fold enrichment (6-mer frequency, TF over GST control) with ETV7; 1.34 fold enrichment (6-mer frequency, TF over GST control) in the assay with ELF5. The binding signal with ETV3 is 1.35 fold enrichment (6-mer frequency, TF over GST control); with ETV6, 1.31 fold enrichment (6-mer frequency, TF over GST control).

For the sequence ATAGAT, the binding signal was 1.2 fold enrichment (6-mer frequency, TF over GST control) in the assay with ERF; 1.25 fold enrichment (6-mer frequency, TF over GST control) with ETV3L; 1.12 fold enrichment (6-mer frequency, TF over GST control) with ETS2; 1.27 fold enrichment (6-mer frequency, TF over GST control) with SPDEF; 1.17 fold enrichment (6-mer frequency, TF over GST control) with ETV7; 1.18 fold enrichment (6-mer frequency, TF over GST control) in the assay with ELF5. The binding signal with ETV3 is 1.01 fold enrichment (6-mer frequency, TF over GST control); with ETV6, 1.15 fold enrichment (6-mer frequency, TF over GST control).
